Source: PubChem BioAssay
FUS suppressor – FUS proteinopathy suppression in yeast; 0.24% of 390,000 active; S. cerevisiae FUS-expressing, growth rescue, OD600, 24 h; Potency, µM (top dose mostly 76.6 µM), most hits filed as activators;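 also: plate controls were DMSO vehicle for no effect and reference control for full effect; nearly all actives have a fitted effect of over 55% in size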
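FUS-expressing yeast, raffinose-pregrown, induced in 2% galactose minimal medium at OD 0.005; compounds in a dilution series, 24hr at 30C. Growth restoration read as absorbance at 600 nm. CP55940 positive control, DMSO negative.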
aSyn yeast inh – rescues yeast growth from alpha-synuclein toxicity | Potency, µM (top dose mostly 46.1 µM), for inactives: at the top dose growth rescue (activation), usual class: activators | 0.14% of 370,000 active | Yeast expressing alpha-synuclein, growth rescue, BacTiter-Glo, 24 h; also: % of control where 0% means no effect; nearly all actives have a fitted effect of over 65% in size
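Screening used galactose-induced yeast with toxic alpha-synuclein levels, exposed to compound for 24 hr at 30 deg C. Cell growth, read with BacTiter-Glo luminescence, gave the measured signal.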
Abeta yeast res – restores growth of yeast expressing A-beta42 peptide; yeast expressing A-beta42, growth rescue, OD600, 48 h; response scale: 0% DMSO, 100% iron-clioquinol control; 0.063% of 410,000 active; Potency, µM (titrated, usually from 46.1 µM), actives largely listed as activators; also: nearly all actives have a fitted effect of over 55% in size
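Yeast growth medium received pinned compounds, then yeast cells expressing toxic A-beta were added; plates incubated at 30 C for 48 hr. Growth read as absorbance at 600 nm, normalized to DMSO and equimolar FeCl3 plus clioquinol controls.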
TDP43 rescue – rescues yeast growth from TDP-43 toxicity. Potency, µM (series often up to 46.1 µM), inactives show at the highest dose growth rescue (activation), usual class: activators. TDP-43 expressing yeast growth rescue, BacTiter-Glo, 24 h. 1.8% of 410,000 active; also: % of control where 0% means no effect; nearly all actives have a fitted effect of over 50% in size
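Luminescence from BacTiter-Glo reports growth of TDP-43-expressing yeast after 24 hr at 30 deg C with compound. Cells were raffinose-pregrown to mid-log, then seeded in galactose medium at OD600=0.02.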
Mito fusion act – blocks mitochondrial division or promotes mitochondrial fusion; 0.23% of 320,000 active; S. cerevisiae fusion-defective mutant growth rescue, CellTiterGlo 48 h; Potency, µM (top dose mostly 46.1 µM), for inactives: at the top dose growth rescue (activation), hits mostly activators; AID 485298; also: % of control where 0% means no effect; nearly all actives have a fitted effect of over 45% in size
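S. cerevisiae fusion-defective temperature-sensitive mutants (e.g. fzo1-1, mgm1-5) grown 48 h at 37C in YPEG (ethanol/glycerol non-fermentable) medium with 23 nl compound per well; growth rescue read as CellTiterGlo luminescence.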
Active calls of the source: *; i = inactive; ? = inconclusive; . = not tested or not shown; [ ] = dose if it differs, or a comment. The list is not random: actives were taken first. Their share in the collection is about 2.2%. Calls follow the shape of the dose curve; as a rule, active = well fitted curve in the direction sought with a large enough effect; inconclusive = small, poorly fitted or top-dose-only effect, or another doubt; inactive = no such curve, though single readings can be large; an effect the other way counts as inactive or inconclusive. Potency is read from the fitted curve at half-maximal effect.

SMILES | FUS suppressor | aSyn yeast inh | Abeta yeast res | TDP43 rescue | Mito fusion act
CN1CCCN(S(=O)(=O)c2ccc3c(c2)n(C)c(=O)c(=O)n3C)CC1 | i | . | . | . | .
O=c1oc(=O)c2ccccc2c2ccccc12 | . | 4.1% | i | 0.0% | .
O=C(CSc1ccc(-c2ccc(F)cc2)nn1)N1CCCc2ccccc21 | i | 4.4% | i | 22.4µM* | 25.0%
CC12CCC(=O)C=C1CCC1C2CCC2(C)C(c3csc(N)n3)CCC12 (stereo unspecified) | ? | 17.8µM* | i | 14.1% | .
CCOC(=O)c1ccc(NC(=S)N2CCSC2c2ccc(Br)cc2)cc1 (stereo unspecified) | i | -10.8% | ? | 9.3% | 22.4µM*
CC(NCc1ccco1)C(=O)N1CCCC1 (stereo unspecified) | i | . | . | . | .
COc1cc2nc(N3CCCN(C)CC3)nc(NC3CCN(C)C3)c2cc1OC (stereo unspecified) | . | 0.2% | . | . | .
Cc1nc(Nc2ccccc2Cl)sc1C(=O)Nc1ccccc1 | i | -9.8% | i | 9.7% | 15.8µM*
Cn1ncc(Cl)c1C(=O)Nc1cccc(Cl)c1 | i | 6.7% | i | 7.08µM* | 0.7%
Cc1oc2ncn(CC(C)C)c(=O)c2c1C(=O)NCCCN1CCCCC1C (stereo unspecified) | i | . | i | 23.1% | .
Oc1c(Br)cc(Br)cc1CNc1ccc(F)cc1 | i | -26.1% | i | -92.9% | -0.2%
Cc1cc(N)c2ccccc2[n+]1CCCCCCCCCC[n+]1c(C)cc(N)c2ccccc21 | . | -49.2% | . | . | 2.59µM*
Cc1cc[n+](CC#N)cc1 | . | -5.6% | . | . | .
O=C(Nc1cccnc1)C1Cc2c(-c3ccccc3Oc3ccccc3)ccnc2O1 (stereo unspecified) | i | 5.9% | i | 28.2µM* | .
CCCn1c(=O)n(-c2ccccc2Cl)c(=O)c2sc3ccccc3c21 | i | . | i | 8.0% | .
CCOC(=O)C1CCN(C(c2cc3ccc(C)c(C)c3[nH]c2=O)c2nnnn2C2CCCCC2)CC1 (stereo unspecified) | 35.5µM* | 12.8% | i | 0.0% | -21.1%
COc1ccc(C(=O)/C=C/c2ccc(OC)c(O)c2)c(F)c1 | . | -3.7% | i | 22.4µM* | 5.1%
O=C(COc1ccccc1)Nc1nnc(-c2ccco2)o1 | i | 1.8% | i | ? | 9.5%
CN1c2ccccc2-c2nc(SCC(=O)Nc3ccccc3)ncc2S1(=O)=O | i | . | i | 1.6% | .
COC(=O)[C@]12CCCCC=C1N(CCc1ccc(OC)c(OC)c1)C(=O)[C@H](CC(=O)NCC13CC4CC(CC(C4)C1)C3)C2 | 8.91µM* | -1.2% | i | -11.9% | .
CCOC(=O)c1nn(-c2ccc(C)cc2)cc1C(=O)c1ccccc1 | i | . | i | 12.6µM* | -6.8%
Cc1ccc(S(=O)(=O)Nc2ccc3c(c2)C(=O)N([C@H](C)CO)C[C@H](C)[C@@H](CN(C)C(=O)NC2CCCCC2)OCCCC[C@@H](C)O3)cc1 | 15.8µM* | 0.4% | i | 24.2% | .
CC(C)(C)c1ccc(C(=O)N2CCC2(C)C(=O)Nc2cccc3ncccc23)cc1 (stereo unspecified) | i | 10.6% | i | 25.1µM* | .
NC(=S)N/N=C/c1ccc(/C=N/NC(N)=S)cc1 | i | 0.6% | i | ? | -4.1%
CCCCNC(=O)C(CC)n1c(SCc2cccc(F)c2)nc2ccncc21 (stereo unspecified) | . | -1.9% | . | . | .
SMILES | FUS suppressor | aSyn yeast inh | Abeta yeast res | TDP43 rescue | Mito fusion act
FC(F)(F)c1nc(-c2cccs2)ncc1-c1nnnn1-c1ccc(Cl)cc1 | i | -3.9% | i | 3.4% | 1.8%
Cc1ccc(C(=O)OC(C)C(=O)Nc2ccc(Cl)cn2)s1 (stereo unspecified) | i | -14.0% | i | 14.1µM* | -5.5%
COc1cccc(C(=O)NCCc2csc(-c3cccc(F)c3)n2)c1OC | i | . | i | ? | .
COc1ccc2nc(N(Cc3cccnc3)C(=O)CCc3ccccc3)sc2c1 | i | . | i | 25.4% | .
Cc1ccc(CCNC(=O)CCn2nc(-c3ccc(Cl)cc3)ccc2=O)cc1 | i | 6.5% | i | 18.7% | .
O=C(NCc1ccccc1)c1ccc2ccccc2n1 | i | 0.1% | i | 15.0% | ?
Cn1ncc(Cl)c1C(=O)N1CCN(c2cccc(Cl)c2)CC1 | i | 17.7% | i | 14.1µM* | 4.0%
Cc1cccc(N2CCN(C(=O)COc3ccc4ccc(=O)oc4c3)CC2)c1C | i | 14.2% | i | ? | ?
CCCS(=O)(=O)c1nnnn1-c1cccc(OC)c1 | i | -4.0% | i | 11.2µM* | -26.2%
CC1CCc2nc(NC(=O)C3COc4ccccc4O3)sc2C1 (stereo unspecified) | i | -1.4% | ? | 35.5µM* | ?
O=c1cc(CSc2ccc(Cl)cc2)nc(-c2ccccn2)[nH]1 | i | 10µM* | ? | ? | -29.0%
COc1ccccc1C(=O)Nc1nsc(-c2ccccc2)n1 | i | -5.5% | i | 12.6µM* | 1.6%
COc1ccc(C(=O)Oc2ccc(=O)n(-c3ccccc3)n2)cc1 | i | 7.4% | i | 14.1µM* | -2.3%
Cc1cccc(N2CCN(C(=O)COc3ccc4c(c3)CCC4)CC2C)c1 (stereo unspecified) | ? | 25.9% | i | 35.5µM* | 10.5%
O=[N+]([O-])c1cc(C(F)(F)F)ccc1NCCc1c[nH]c2ccc(O)cc12 | i | 16.7% | i | 6.4% | ?
COc1cccc(CN2c3ccc(Br)cc3C(=O)CS2(=O)=O)c1 | ? | -25.7% | i | 15.8µM* | -4.1%
COc1ccccc1CCNC(=O)Cc1c(C)c2cc(Cl)c(O)cc2oc1=O | i | . | i | 27.4% | .
CCCC(c1nnnn1C(C)(C)C)N1CCN(c2ccccc2)CC1 (stereo unspecified) | i | 0.8% | i | -26.5% | 10µM*
CCCCn1nnc(NC(=S)NC(=O)c2cccs2)n1 | . | -14.7% | i | 35.5µM* | 1.9%
Fc1ccc(CNc2cc(-c3ccccc3)nc3nncn23)cc1 | ? | . | i | 17.8µM* | .
CN1C(=O)C[C@@](C#N)(C(=O)N2CCOCC2)[C@H]1c1ccccc1 | i | . | . | . | .
Cc1cccc(C(=O)N2CCN=C2SCc2ccc([N+](=O)[O-])cc2)c1 | i | 4.1% | i | 10µM* | -4.7%
COC(=O)COc1ccc2c(=O)c(-c3ccccc3)coc2c1 | i | -1.7% | i | 0.9% | -2.6%
Cc1ccc(-c2ccc(CN3C(CC(C)C)C(=O)N(Cc4cn(CCC5OCCO5)nn4)CCS3(=O)=O)cc2)cc1 (stereo unspecified) | ? | 17.8% | i | 35.5µM* | .
CCOc1ccc(NC(=O)CN(C)Cc2cc(=O)n3c(-c4ccccc4)csc3n2)cc1OCC | 17.8µM* | -3.3% | i | 0.3% | -6.3%
Cc1nc2c(-c3ccccc3)c(C)nn2c(C)c1CCC(=O)NCc1ccc(Cl)cc1 | i | . | i | 5.7% | .
CCn1c(SCC(=O)Nc2ccccc2-c2ccccc2)nnc1-c1ccc(C)cc1 | i | . | . | . | .
Cc1ccc(-c2ccc(/C=N/NC(N)=S)o2)cc1 | i | -19.6% | ? | ? | -1.7%
COC1CCC2(C)C(=CCC3C4CC(O)CC4(C)CCC32)C1 (stereo unspecified) | . | 16.4% | i | 14.1µM* | .
